These results are taken from PubChem BioAssay (NCI).

What all share (assay): NCI-60 one-dose screen, 48 h (100 = growth as untreated, 0 = no growth, -100 = all killed)
What all share (details): 10 µM

Assay [1] has as its system HT29 colon.
The test system of assay [2] is SNB-75 CNS.
Assay [3] relates to SNB-19 CNS.
Assay [4] relates to U251 CNS.
Assay [5] relates to PC-3 prostate.
Assay [6] deals with SK-MEL-5 melanoma.
In assay [7] the test system is UACC-62 melanoma.
The test system of assay [8] is LOX IMVI melanoma.
Assay [9] concerns SK-MEL-28 melanoma.
Assay [10] relates to SK-MEL-2 melanoma.

Each structure is given as a SMILES string. About 83,000 compounds went through this panel and 20% of them were active in at least one assay; those are over-represented in the sample as a whole.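 Cell lines were cultured in 96-well plates, exposed to a single compound concentration, and assessed for percent growth 48 hours later.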 A number with no mark means an inactive call. Active and inactive are the calls of the source. Rule for the calls: active = growth percent below 10; inactive = the rest.

Turning to `OCC1OC(n2cnc3c(N/N=C\c4ccccn4)ncnc32)C(O)C1O` (stereo not given), the growth in assay [1] is 34.5%; in assay [2], 40.3%; in [3], 34.5%; in assay [4], 25.1%; in assay [5], 21%; in [6] it was -10.1% (active). In addition, the growth in assay [7] was 22%; in assay [8] it was 11.2%; in assay [9], 38%; in assay [10], 58.2%.

Consider `O=C1/C(=C\c2ccccc2)CN(C(=O)c2ccccc2F)C/C1=C\c1ccccc1`, for which the growth in assay [1] was -46.7% (active); in assay [2], 53.5%; in assay [3] it was 51%; in assay [4], -36% (active); in [5], 8.54% (active); in [6] it was -48.6% (active). Also, the growth in [7] is -17.4% (active); in assay [8], -86% (active); in [9] it was -56.7% (active); in assay [10], 54.8%.

For `COc1cc(-c2cc(/C=C/C(=O)c3ccc(N)cc3)[nH]n2)cc(OC)c1OC`, the growth in assay [1] is 2.34% (active); in assay [2], 8.6% (active); in [3] it was 36.6%; in assay [4], -58.4% (active); in [5], 11.1%; in assay [6], 11.8%. The growth in assay [7] was 20.6%; in assay [8], -52.3% (active); in [9], 6.59% (active); in assay [10] it was 28.6%.

Regarding `COc1ccc2c(c1)C(=O)c1c-2c(OCCN2CCCCC2)nc2ccc(OC)cc12`, the growth in [1] was 1.76% (active); in assay [2], 20.8%; in [3], 32.3%; in assay [4], 12%; in [5] it was 43.3%; in assay [6], 22.1%. For the same compound, the growth in assay [7] is 20.6%; in [8], -52.9% (active); in assay [9] it was 72.3%; in assay [10], 7.82% (active).

Consider `Cc1cc(C)c(NC(=O)c2sc3nc4c(cc3c2N)C(=O)CCC4)c(C)c1`, for which the growth is 0.48% (active) in assay [1]; 0% (active) in assay [2]; 40.2% in [3]; 21.1% in assay [4]; 23.5% in [5]; 11.3% in assay [6]. The growth in assay [7] is 23.2%; in [8], 50.6%; in assay [9] it was 56%; in assay [10], 36.1%.

As for `CCOC(=O)N1C/C(=C/c2ccc(F)cc2)C(=O)/C(=C/c2ccc(F)cc2)C1`, the growth in assay [1] was -58.8% (active); in assay [2], 56.8%; in [3], 39.6%; in [4], -65.6% (active); in [5], -25.3% (active); in assay [6] it was -59.7% (active). The growth was -56.8% (active) in [7], -84.5% (active) in assay [8], -37.4% (active) in assay [9] and 21.7% in assay [10].

`Cc1ccc(NC(=O)Nc2nc3ccccc3s2)cc1NC(=O)Nc1nc2ccccc2s1`: the growth in [1] was 90.1%; in [2], 61.5%; in assay [3] it was 92%; in assay [4] it was 77.2%; in [5] it was 44.5%; in assay [6], 79.6%. Moreover, the growth in assay [7] is 86.6%; in assay [8] it was 91.7%; in assay [9], 101%; in [10], 98.5%.

Take `N=c1nc(N)ncn1-c1ccccc1`: the growth in assay [1] was 96.4%; in assay [2] it was 86.5%; in assay [3] it was 98.2%; in assay [4], 95.1%; in assay [5], 96.8%; in assay [6] it was 102%. For the same compound, the growth is 93.5% in assay [7], 94.9% in assay [8], 98.6% in assay [9] and 106% in assay [10].

For `CCCCN(CCCC)c1cc(C(=O)CCCCCN)c2ccccc2n1`, the growth was -38% (active) in [1]; 105% in assay [2]; 105% in assay [3]; -77.9% (active) in [4]; -93.2% (active) in assay [5]; 98.3% in assay [6]. Besides, the growth in [7] is 105%; in assay [8] it was -18% (active); in assay [9] it was 118%; in assay [10], 87.9%.

As to `COC(=O)c1c(-c2ccccc2)csc1NC(=O)c1c(-c2ccccc2)noc1C`, the growth in [1] was 7.12% (active); in assay [2] it was 48.1%; in assay [3], 43.9%; in [4] it was 13.3%; in assay [5], 32.5%; in [6], 32%. The growth in assay [7] is 48.3%; in [8], -50% (active); in [9] it was 47.9%; in assay [10] it was 61.2%.

For `O=C(Nc1ccncc1)C(=O)c1cn(S(=O)(=O)c2cccc(Cl)c2)c2ccccc12`, the growth is 29% in assay [1]; 85.3% in assay [2]; 89.8% in assay [3]; 61.2% in assay [4]; 72.4% in assay [5]; 51.7% in assay [6]. The growth is 61.2% in assay [7], 44.6% in [8], 86.5% in [9] and 57.7% in assay [10].

As to `Cn1c([N+](=O)[O-])cnc1/C=C1\Oc2ccccc2C1=O`, the growth in assay [1] was -23.7% (active); in assay [2], 43.8%; in assay [3] it was -17.3% (active); in assay [4], -12.6% (active); in assay [5] it was -21.4% (active); in [6], -94.1% (active). Besides, the growth was -90% (active) in assay [7], -50.2% (active) in assay [8], -25.9% (active) in [9] and -53.3% (active) in assay [10].

Regarding `O=C(Nc1ccc(Cl)c([N+](=O)[O-])c1)Nc1nc2ccccc2s1`, the growth in assay [1] was 87.3%; in [2], 94.2%; in assay [3] it was 84.2%; in assay [4] it was 84%; in [5], 49.9%; in [6], 74.3%. The growth in assay [7] is 70%; in assay [8] it was 91.4%; in assay [9] it was 98.8%; in [10], 102%.

In the case of `Cc1cc(=O)n2nnc3c4ccccc4ccc3n12`, the growth in [1] was 85.4%; in [2], 102%; in assay [3], 94.9%; in assay [4], 97%; in assay [5], 62.5%; in assay [6], 88.5%. Moreover, the growth in [7] is 79.9%; in assay [8], 89.3%; in assay [9] it was 98.2%; in assay [10], 113%.
